GPR151 activ: activators of human GPR151; AID 1508602; PathHunter beta-arrestin GPR151 cells, luminescence; Q8TDV0; activation, % at 11.2 µM; hit rate 1% among 650,000; in the data active = activation above about 4.9%
TEAD-YAP block: TEAD-YAP interaction inhibition | hit rate 1.4% among 640,000 | inhibition, % at 9.12 µM | HEK-TIYL cells, TEAD-Gal4/YAP UAS-luciferase luminescence; in the data active = inhibition above about 32%
FBW7 act: human FBW7 E3 ligase activation, primary screen; normalized activity (activation), % at 26.1 µM; Q969H0; hit rate 0.13% among 650,000; AlphaScreen FBW7–phospho-cyclin E peptide binding, activator screen; AID 1259310; in the data active = normalized activity above about 1.9%;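 note: purified mutant Fbw7 with reduced substrate affinity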
Target sequence (Q969H0 whole entry, looked up): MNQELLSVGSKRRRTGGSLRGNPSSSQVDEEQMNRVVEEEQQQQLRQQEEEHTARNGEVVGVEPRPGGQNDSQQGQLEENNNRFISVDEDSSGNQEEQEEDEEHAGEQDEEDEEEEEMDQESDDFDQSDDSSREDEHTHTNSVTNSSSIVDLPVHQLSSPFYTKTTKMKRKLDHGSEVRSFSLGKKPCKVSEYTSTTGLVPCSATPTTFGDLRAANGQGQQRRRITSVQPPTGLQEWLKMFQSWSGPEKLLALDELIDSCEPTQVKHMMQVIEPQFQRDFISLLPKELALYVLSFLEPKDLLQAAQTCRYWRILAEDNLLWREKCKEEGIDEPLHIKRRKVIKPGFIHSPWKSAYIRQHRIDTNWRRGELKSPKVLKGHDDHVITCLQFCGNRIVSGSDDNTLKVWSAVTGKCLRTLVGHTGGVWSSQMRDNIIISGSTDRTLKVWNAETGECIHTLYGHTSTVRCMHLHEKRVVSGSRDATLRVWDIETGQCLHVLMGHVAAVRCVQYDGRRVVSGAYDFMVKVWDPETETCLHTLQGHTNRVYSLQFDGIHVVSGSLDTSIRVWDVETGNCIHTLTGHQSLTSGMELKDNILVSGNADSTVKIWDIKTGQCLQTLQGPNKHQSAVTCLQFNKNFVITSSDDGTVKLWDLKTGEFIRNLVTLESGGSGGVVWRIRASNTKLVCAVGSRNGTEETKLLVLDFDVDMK
MITF inh: human MITF inhibition, primary screen; O75030; AlphaScreen MITF homodimerization, bead proximity signal; inhibition, % at 2.6 µM; hit rate 0.91% among 650,000; AID 1259374; in the data active = inhibition above about 50%
A number is an active result; . = inactive. The list is not random: actives were taken first. Their share in the collection is about 3.5%.

SMILES	GPR151 activ	TEAD-YAP block	FBW7 act	MITF inh
O=C(CSc1nnc2sc3ccccc3n12)NCc1ccccc1	.	46.5	.	.
C=CCn1c(C)cn2c3c(=O)n(CC(C)C)c(=O)n(C)c3nc12	.	.	.	.
Cc1cc(C)c2c(N)c(C(=O)NC(C)c3ccccc3)sc2n1 (stereo unspecified)	.	.	2.3	.
CCCN(CC1CC1)C(=O)COC(=O)COc1ccc(C#N)cc1	.	.	.	.
Cc1ccc(OC(C)C(=O)Nc2sc(C)c(C)c2C(N)=O)cc1 (stereo unspecified)	.	.	.	.
CC(C)n1cnc2c(NCCc3ccc(O)cc3)nc(-c3ccccc3)nc21	.	.	.	.
O=C(NCCOc1ccccc1)c1ccc2nc(-c3csc4ccccc34)sc2c1	.	.	.	.
C/C(=N\Nc1nc2ccccc2[nH]1)c1ccccc1O	.	.	.	52
C=CCN1C(=O)/C(=C/c2cc(I)ccc2O)SC1=S	.	.	.	.
Cc1nnc(SC(C)C(=O)Nc2ccc3nc(SCC(=O)N4CCc5ccccc54)sc3c2)s1 (stereo unspecified)	.	34.8	.	.
COc1cc(C2Nc3ccccc3NC3=C2C(=O)CC(c2ccccc2Cl)C3)ccc1O (stereo unspecified)	.	51	.	.
COc1cc(CN2CCN(Cc3ccccc3C)CC2CCO)cc(OC)c1 (stereo unspecified)	.	.	.	.
Cc1ccn2c(-c3csc(Nc4cccc(O)c4)n3)c(C)nc2c1	.	49	.	.
COc1ccc(C2=NN(C(C)=O)C(c3ccccc3)C2)cc1OC (stereo unspecified)	.	.	.	.
O=C(c1cccc(Cl)c1)N1CCN(C2CCN(Cc3ccccc3)CC2)CC1	.	.	.	.
O=C(c1ccncc1)N1CCN(CCc2ccccc2)CC1	.	.	.	.
NC(=O)c1c(NC(=O)c2ccccc2)sc2c1CCCCC2	.	.	.	.
COc1ccc(C(=O)Nc2ccccc2C(=O)NCCCC(=O)O)cc1	.	.	2.0	.
O=C(c1cncc(Br)c1)N1CCN(c2ccc(-c3ccncc3)nn2)CC1	.	.	.	.
O=C1N=C(N2CCOCC2)S/C1=C\c1ccc(F)cc1	.	.	.	.
CS(=O)(=O)N(CC(=O)N1CCCCC1)c1ccccc1	.	.	.	.
CN(C)N1C(N)=C(C#N)C(c2ccccc2Cl)C2=C1CC(c1ccccc1)CC2=O (stereo unspecified)	.	39	.	.
N#Cc1c(Cl)nc(Nc2cccc(F)c2)c(Cl)c1Cl	.	.	.	.
Oc1c(C(c2ccccn2)N2CCCC2)cc(Cl)c2cccnc12 (stereo unspecified)	.	.	.	79
N#Cc1ccsc1NC(=O)c1ccc2c(c1)CCCC2	.	42.7	.	.
SMILES	GPR151 activ	TEAD-YAP block	FBW7 act	MITF inh
C/C(N)=C(/C#N)C(=O)CSc1ccc(C)c(C)c1	.	36	.	.
O=C(N/N=C/c1cccnc1)c1cc(Br)ccc1OCc1ccccc1	.	32.8	.	.
CCOC(=O)c1c(Cl)nc(Cl)c(Cl)c1Nc1ccc2c(c1)OCO2	.	.	.	.
Cn1cccc1/C=C1\CS/C(=C\c2cccn2C)C1=O	.	.	.	68
Fc1cnc(Nc2ccc(CN3CCCCC3)cc2)nc1-c1cc(N2CCOCC2)cc(C(F)(F)F)c1	.	42	.	.
O=C(Nc1cccc2cccnc12)C1CCCN1/C=C/C(=O)C(F)(F)F (stereo unspecified)	.	.	.	.
C/C(=N\NC(N)=S)c1ccc(Cl)cc1Cl	.	34	.	.
COC(=O)c1ccc(-n2c(C)cc(/C=C(\C#N)C(=O)N3CCOCC3)c2C)cc1	.	.	.	.
Cc1c(-c2ccc(-c3ccccc3)cc2)[n+](CC(=O)c2ccccc2)c2ccccn12	.	56	.	.
CCN(CC)c1nc(Nc2ccc3c(c2)OCO3)nc(Nc2ccncn2)n1	.	.	4.0	.
COc1ccc2c(c1)CC(C(=O)Nc1ccc(-c3cn[nH]n3)cc1)CO2 (stereo unspecified)	.	.	5.9	.
Cc1ccc2nc(-c3ccc(O)cc3)sc2c1	.	98	.	.
CC(C)n1cnc2c(Nc3ccc4c(c3)OCO4)nc(Nc3cnccn3)nc21	.	.	12.3	.
CCOc1ccc(NC(=O)C2CC(=O)N(Cc3ccc(OC)cc3)C(=Nc3ccccc3)S2)cc1 (stereo unspecified)	.	.	.	.
Cc1cccc(C)c1-n1c(SCc2ccccc2F)nc2c(sc(=S)n2-c2c(C)cccc2C)c1=O	.	41	.	.

Assay outcomes: PubChem BioAssay, The Scripps Research Institute Molecular Screening Center
